In the library only some 1% were active in any assay of this set; here they are far more common.
Coupling enz: coupling enzyme interference in Giardia aldolase counter-screen; coupling enzyme system counterscreen, AmpLite Red fluorescence; activity change, negative = inhibition, % at 58.2 µM, hits read low; 290,000 tested, 0.67% active; AID 2472; in the data active = activity change below about -30%; note: % is set by controls: 0 for no effect and ±100 for the full control effect
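First, compound is pin-transferred into glyceraldehyde-3-phosphate coupling-enzyme reagent at 57.5 uM final and held 10 min at RT. Next, substrate, coupling system and AmpLite Red are added. After 20 min RT, fluorescence (525/598 nm) is read.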
TCR act: activates T cell receptor signaling; Potency, µM (highest dose often 9.22 µM), for the others: at the highest dose activation of IL-2 secretion, actives largely listed as activators; AID 504894; 330,000 tested, under 10 active; primary human leukocytes, anti-CD3, IL-2 HTRF, 48 h; note: % of control where 0% means no effect
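IL-2 release read by HTRF sandwich (Eu cryptate donor, d2 acceptor, 665 nm emission) after 48 hr exposure of primary human leukocytes to compound together with anti-CD3 beads in the absence of co-stimulatory signals.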
TexasRed fluor: Texas Red fluorescence interference in TRb-SRC2 counter-screen; TRb/SRC2 Texas Red total fluorescence interference; Potency, µM (top dose mostly 106 µM), inactives show at the top dose fluorescence change, negative = quenching; 280,000 tested, 0.29% active; active = well fitted curve in either direction with a large enough effect; inconclusive = small, poorly fitted or top-dose-only effect; note: potency is the fitted concentration of half-maximal effect; % is set by controls: 0 for no effect and ±100 for the full control effect
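Human TRβ ligand-binding domain (0.6 uM) and Texas Red SRC2 peptide (20 nM) in Tris buffer with 1 uM T3 and 5% DMSO were incubated with pinned compound for 5 hr at ambient temperature. Total fluorescence was computed as S + 2P (555/632 nm).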
TSHR antag: human thyrotropin receptor antagonism; activity change, negative = inhibition, % at 11.5 µM; AID 504810; 330,000 tested, 0.2% active; TSHR-expressing cells, TSH-stimulated cAMP HTRF, 2 h; hits give low values; P16473;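 active = activity change below a set negative limit, meaning inhibition stronger than a set level, cut at about -70% in these data; inconclusive = activity change between two set negative limits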; note: % is set by controls: 0 for no effect and ±100 for the full control effect
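Read-out is FRET at 665 nm (cryptate excitation 337 nm) from a cryptate-tagged anti-cAMP antibody, competed by cell cAMP against cAMP-d2. Compounds are tested on freshly harvested TSHR cells challenged with 4nM TSH (EC80) for 2 hours at 37 deg C.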
TRb SRC2 PPI: disrupts binding of human TR beta to SRC2; P10828; TRbeta-SRC2 peptide binding, fluorescence polarization; receptor liganded with 1 µM T3; Potency, µM (doses to about 106 µM), without a hit: at the top dose activity change, negative = inhibition, hits mostly inhibitors; 280,000 tested, 0.065% active;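 note: potency is the fitted concentration of half-maximal effect; plate controls were bound peptide for no effect and peptide without receptor for full effect; nearly all actives have a fitted effect of over 50% in size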
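A fluorescence polarization screen tested compounds at multiple concentrations against complex formation between 0.6 uM TRb ligand-binding domain and 20 nM Texas Red SRC2 peptide, with 1 uM T3 present; readout after 5 hr.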
NPSR antag: neuropeptide S receptor (human) antagonism, cAMP. Q6W5P4. CHO-NPSR cells, cAMP TR-FRET, antagonist mode. Potency, µM (series often up to 38.3 µM), without a hit: at the top dose activity change, negative = inhibition, hits mostly inhibitors. 220,000 tested, 1% active. AID 1461; note: potency is the fitted concentration of half-maximal effect; % is set by controls: 0 for no effect and ±100 for the full control effect; nearly all actives have a fitted effect of over 50% in size
Target sequence (Q6W5P4 whole entry, looked up): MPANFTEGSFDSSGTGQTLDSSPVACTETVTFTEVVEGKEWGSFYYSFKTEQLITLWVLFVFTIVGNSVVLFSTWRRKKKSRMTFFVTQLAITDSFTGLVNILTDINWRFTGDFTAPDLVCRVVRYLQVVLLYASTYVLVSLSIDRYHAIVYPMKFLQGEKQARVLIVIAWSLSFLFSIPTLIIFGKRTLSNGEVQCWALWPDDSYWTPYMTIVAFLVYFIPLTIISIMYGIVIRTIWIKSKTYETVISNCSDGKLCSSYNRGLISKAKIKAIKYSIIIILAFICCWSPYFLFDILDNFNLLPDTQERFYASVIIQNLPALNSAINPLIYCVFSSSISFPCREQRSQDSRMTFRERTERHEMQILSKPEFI
* marks the source's active call; other numbers are inactive results; ? = inconclusive; . = no result shown; ! = repeats disagree; [ ] = dose if it differs, or a comment. Unless noted, calls come from the whole dose curve; as a rule, active = well fitted curve in the direction sought with a large enough effect; inconclusive = small, poorly fitted or top-dose-only effect, or another doubt; inactive = no such curve, though single readings can be large; an effect the other way counts as inactive or inconclusive.

SMILES	Coupling enz	TCR act	TexasRed fluor	TSHR antag	TRb SRC2 PPI	NPSR antag
COc1cccc(C2NC(=S)NC3=C2CCc2ccccc23)c1 (configuration not stated)	-43*	3%[46.1 µM]	-2%	-17	6%	-10%[46.1 µM]
Cc1nn(-c2ccccc2)c2c1C1(C(=O)N(C(C)C)c3ccccc31)C(C#N)=C(N)O2 (configuration not stated)	-55*	-3%	-4%	-2	-3%	?
Cc1ccc(C(C)C)c(OCC(=O)N2CCC(c3nc4ccccc4o3)CC2)c1	.	.	5%	.	-4%	.
Cc1ccc(NC(=O)CSc2nnc(-c3ccco3)c(-c3ccco3)n2)cc1	-18	-1%	?	-9	1%	-11%[46.1 µM]
CN(CCO)c1nc(N)c2c(N)nc3c(c2c1C#N)CC(=O)N3C1CCCC1	-38*	.	-2%	21	?	-9%[46.1 µM]
C=CCN1C=C2C(=O)C(C)(OC(=O)c3cccs3)C(=O)C=C2C=C1CCCC(=O)OC (configuration not stated)	-7	1%	1%[11.2 µM]	1	-1%[11.2 µM]	-8%
CCN(CC)CCNC(=O)c1ccc2c(c1)NC(=O)C(CS(=O)(=O)Cc1ccc(F)cc1Cl)N2 (configuration not stated)	.	.	-2%	.	6%	.
CC(N)=NCCCC[C@H](N)C(=O)O	5	.	-1%	.	4%	.
CCOc1ccc(NC(=O)/C=C\C(=O)N(c2ccc(C(C)C)cc2)C(C(=O)NCc2ccco2)c2ccc(F)cc2)cc1 (configuration not stated)	.	.	-2%	.	3%	.
CCc1ccccc1Nc1cc(C(=O)NC(C)c2ccccc2)c2ccccc2n1 (configuration not stated)	.	.	1%	.	2%	.
CCc1nn(CC(=O)NCCc2ccc(Cl)cc2)c(=O)c2cc3c(OC)cccc3n12	.	.	?	.	-1%	.
CCn1nc([N+](=O)[O-])c(C(C#N)c2nc3cc(C(F)(F)F)ccc3s2)c(Cl)c1=O (configuration not stated)	-2	-3%	-19%	-88*	-5%	?
COC(=O)CCC(=O)OC1(C)C(=O)C=C2C=C(C3CC3)N(c3ccc(OC)cc3)C=C2C1=O (configuration not stated)	-41*	.	-2%[11.2 µM]	.	6%[11.2 µM]	.
Cc1nc(C)c(-c2ccc(SCC(=O)Nc3ccc(Br)cc3)nn2)s1	.	.	-21%	.	4%	.
COc1cccc(NC(=O)C(C)n2c(=O)cc(C(F)(F)F)c3c(C)nn(C)c32)c1 (configuration not stated)	.	.	-4%	.	-3%	.
O=S(=O)(/C(=C/c1ccc(C(F)(F)F)cc1)c1nc2ccccc2[nH]1)c1ccccc1	1	-7%[46.1 µM]	0%	-34	-1%	6.3µM*
Cc1cccc(OCC(O)CN2C(C)(C)CC(O)CC2(C)C)c1 (configuration not stated)	-2	2%	0%	.	-26%	8%[46.1 µM]
Cc1ccc(-n2nc3c(=O)n(C(C)C(=O)NC4CC4)nc(C)c3c2C)cc1 (configuration not stated)	-1	-1%	.	-114*	.	.
CCOc1ccc(NC(=S)Nc2cccc3ccccc23)cc1	1	3%	.	1	.	.
O=C(CN1C(=O)COc2ccccc21)NCCc1ccc(Cl)cc1	.	.	0%	.	6%	.
CN1CCc2c(sc3c2C(=O)NC(c2cccs2)N3)C1 (configuration not stated)	-5	1%	45µM*[fluorescent]	-9	?	-5%[46.1 µM]
COc1ccc2[nH]c(=O)c(CNc3ccccc3)cc2c1	-35*	-1%	-4%	7	1%	-13%[46.1 µM]
CC[C@H](C)C(N)C(=O)O (some centres not stated)	-1	.	-1%	.	7%	.
O=C(Nc1ccc(N2CCOCC2)c2nonc12)C1CCCC1	-41*	1%	0%	-9	-4%	-25%[46.1 µM]
O=C(Cn1c(-c2cccs2)cc2ccccc21)N1CCN(c2ccccc2F)CC1	.	.	100µM*[quencher]	.	-27%	.
CC(C)(C)OC(=O)N[C@@H](Cc1ccccc1)c1nnc(S(=O)(=O)Cc2cccc(F)c2)o1	0	5%	1%	?	-19%	?
CC(C)c1cc[n+](-c2nc([O-])sc2C=O)cc1	-40*	-2%	-1%	3	-2%	-12%[46.1 µM]
CCOC(=O)N1CCC(NC(=O)c2ccc3c(c2)N(Cc2ccc(F)cc2)C(=O)c2ccccc2S3=O)CC1 (configuration not stated)	.	.	-33%	.	-5%	.
